Source: PubChem BioAssay (Tox21)
Results filed as inconclusive are left out. Where a call stands in place of a potency, no number is given. The source made the active and inactive calls. Calls follow the shape of the dose curve; as a rule, active = well fitted inhibition curve with a large enough effect in the repeat runs; inconclusive = weak or mixed curves, or effect the other way; inactive = no such curve, though single readings can be large or run the other way.

These compounds were tested against Nuclear receptor subfamily 1 group I member 3 (Homo sapiens) (UniProt Q14994) (assay: qHTS assay to identify small molecule antagonists of the constitutive androstane receptor (CAR) signaling pathway (AID 1224838;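 also: HepG2 cells stably expressing hCAR with CYP2B6 luciferase reporter stimulated by CITCO; nearly all actives have a fitted effect of over 40% in size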)). Details: HepG2-CYP2B6-hCAR luciferase, CITCO-stimulated, 24 h; series mostly up to 92.4 µM.
Text: U.S. Tox21 Program National Center for Advancing Translational Sciences [NCATS] NIH Chemical Genomics Center [NCGC] U.S. Environmental Protection Agency [EPA] National Institutes of Environmental Health Sciences [NIEHS] National Toxicology Program [NTP] U.S. Food and Drug Administration [FDA] Tox21 Assay Overview: The constitutive androstane receptor (CAR) is a nuclear receptor which regulates multiple drug metabolizing enzymes (DMEs) and transporters. Activating CAR will generally increase the transcription and subsequent translation of CYP2B6 and CYP3A4. These two DMEs represent about 50% of the drug metabolizing potential in the body. When CAR is deactivated, the metabolizing potential in the body will decrease, subsequently increasing the toxicity in the body or lowering the therapeutic potential of a pro-drug. Recently, there have also been studies performed indicating CARs role in energy metabolism and cancer therapy. Therefore, inhibiting CARs activity could have a potential effect on diabetes and cancer. Identifying environmental toxins and compounds which modulate CAR, through the use of the Tox21 10K compound collection, will be an important step in determining the toxicity and potential therapeutic effects these factors will have on the human body.
Tox21 Assay Protocol Summary: A double-stable (hCAR and CYP2B6-2.2kb) transfected cell line, derived from human hepatoma (HepG2) cells, was utilized for the duration of the quantitative high-throughput screens. The HepG2-CYP2B6-hCAR cells suspended in DMEM culture medium supplemented with 10% FBS, 5 ug/mL blasticidin, 0.5 mg/mL geneticin, 100 U/mL penicillin and 100 ug/mL streptomycin were dispensed at 2500 cells/4 uL/well in 1536-well white solid bottom plates using a Multidrop Combi. After the assay plates were incubated at 37 C/5% CO2 for 4 hrs, 23 nL of compounds at 15 concentrations (from 5-48 columns) or positive control (from 1 to 4 columns) were transferred to the assay plates using a Pintool station. One uL of CITCO, was added using a Flying Reagent Dispenser to generate a final concentration of 50 nM CITCO inside each well. After a 24 hr incubation period at 37 C/5% CO2, four uL of ONE-Glo reagent was added into the assay plates using a Flying Reagent Dispenser. After a 30 min incubation period at room temperature, the luminescence intensity in the assay plates was measured using a ViewLux plate reader.
Potency is read from the fitted curve at half-maximal effect.

Chain of Nuclear receptor subfamily 1 group I member 3 (Homo sapiens) (Q14994 whole entry, looked up): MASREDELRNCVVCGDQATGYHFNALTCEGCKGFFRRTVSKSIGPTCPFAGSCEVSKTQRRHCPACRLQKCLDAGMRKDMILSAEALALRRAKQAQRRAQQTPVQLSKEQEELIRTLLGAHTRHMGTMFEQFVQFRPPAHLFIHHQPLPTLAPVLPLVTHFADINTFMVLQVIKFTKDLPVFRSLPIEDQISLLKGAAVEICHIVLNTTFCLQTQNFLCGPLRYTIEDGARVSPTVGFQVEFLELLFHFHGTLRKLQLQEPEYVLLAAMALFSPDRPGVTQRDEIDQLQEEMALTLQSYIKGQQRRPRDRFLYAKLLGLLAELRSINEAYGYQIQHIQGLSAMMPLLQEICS

Q: CCn1cc(C(=O)O)c(=O)c2cnc(N3CCNCC3)nc21 was tested. Which Potency did it give?
A: inactive

Q: With O=C1CCCCCCCCCCCC(=O)OCCO1 as the compound, how does the Potency read?
A: inactive

Q: For CCOc1ccc(O)cc1, which Potency is on record?
A: inactive

Q: How did the Potency turn out when C=CC(=O)OCCOCCOCCOCCOC(=O)C=C was run?
A: 61.4 µM (active)

Q: Which Potency does the source give for O=C(O)C1(C(=O)Nc2ccc(Cl)cc2Cl)CC1 here?
A: inactive

Q: For Cc1ccc(N=Nc2c(O)c(C(=O)O)cc3ccccc23)c(S(=O)(=O)O)c1, which Potency is on record?
A: inactive

Q: For CCOC(=O)C1=C[C@]2(CC)CCCN3CCc4c(n1c1ccccc41)[C@@H]32, which Potency is on record?
A: inactive

Q: Which Potency does the source give for OCCNCc1ccccc1 here?
A: inactive

Q: With c1ccc(CNCCNCc2ccccc2)cc1 as the compound, how does the Potency read?
A: inactive

Q: For O=C(O)C1(C(=O)O)CCC1.[NH2-].[NH2-].[Pt+2], which Potency is on record?
A: inactive

Q: O=C1c2ccccc2S(=O)(=O)N1CCCCN1CCN(c2ncccn2)CC1 was tested. Which Potency did it give?
A: inactive

Q: How did the Potency turn out when CCCCCCCCCCO[C@@H]1O[C@H](CO)[C@@H](O)[C@H](O)[C@H]1O was run?
A: inactive

Q: Clc1ccc(Cn2c(CN3CCCC3)nc3ccccc32)cc1 was tested. Which Potency did it give?
A: 11.9 µM (active)

Q: With CC(C)(O)c1ccc(CNC(=O)c2cccnc2Oc2ccc(F)cc2)cc1 as the compound, how does the Potency read?
A: inactive

Q: For CNC(=O)CN(CCN(CCN(CC(=O)[O-])CC(=O)NC)CC(=O)[O-])CC(=O)[O-].O.[Gd+3], which Potency is on record?
A: inactive

Q: How did the Potency turn out when O=C1C(O)=C(O)C(=O)C(O)=C1O was run?
A: inactive

Q: For CCOC(=O)C(=O)CCc1ccccc1, which Potency is on record?
A: inactive

Q: For CC1CCC(=O)C1=O (stereo not given), which Potency is on record?
A: inactive

Q: How did the Potency turn out when COc1cccc(N(C)C(=S)Oc2ccc3c(c2)CCCC3)n1 was run?
A: inactive

Q: With CN(C)c1ccc(CCO)cc1 as the compound, how does the Potency read?
A: 27.1 µM (active)

Q: O=C(O)c1ccc(S(=O)(=O)O)cc1C(=O)O was tested. Which Potency did it give?
A: inactive

Q: For C[N+]1(C)CCC(OC(=O)C(O)(c2ccccc2)C2CCCC2)C1 (stereo not given), which Potency is on record?
A: inactive

Q: Which Potency does the source give for CCCCCCCC/C=C\CCCCCCCC(=O)OCC here?
A: inactive

Q: CCCCCCCCCCCCCCCCOS(=O)(=O)O was tested. Which Potency did it give?
A: inactive

Q: Which Potency does the source give for COc1cc2nc(N3CCN(C(=O)C4COc5ccccc5O4)CC3)nc(N)c2cc1OC (stereo not given) here?
A: inactive

Q: How did the Potency turn out when CNCCCN1c2ccccc2CCc2ccccc21 was run?
A: inactive

Q: Nc1cccc(S(=O)(=O)c2cccc(N)c2)c1 was tested. Which Potency did it give?
A: inactive

Q: For COc1cc(Cl)ccc1Oc1ccc(Cl)cc1Cl, which Potency is on record?
A: inactive

Q: Which Potency does the source give for CCOC(=O)NCCOc1ccc(Oc2ccccc2)cc1 here?
A: inactive

Q: For Nc1ccc([N+](=O)[O-])c(C(F)(F)F)c1, which Potency is on record?
A: inactive

Q: For NCCCN1CCOCC1, which Potency is on record?
A: inactive

Q: With COc1ccc(-c2nc3ccc(C4=NNC(=O)CC4C)cc3[nH]2)cc1 (stereo not given) as the compound, how does the Potency read?
A: inactive

Q: With Brc1c2ccccc2cc2ccccc12 as the compound, how does the Potency read?
A: inactive

Q: How did the Potency turn out when OCCN1CCN(CCCN2c3ccccc3C=Cc3ccccc32)CC1 was run?
A: inactive

Q: For COS(=O)(=O)C(F)(F)F, which Potency is on record?
A: inactive

Q: Which Potency does the source give for CCC(C)(C)CC here?
A: inactive

Q: How did the Potency turn out when C[C@@H]1C[C@H]2[C@@H]3CCC4=CC(=O)C=C[C@]4(C)[C@@]3(F)[C@@H](O)C[C@]2(C)[C@@]1(O)C(=O)COC(=O)c1ccncc1 was run?
A: inactive

Q: Which Potency does the source give for CN1C[C@H]2c3ccccc3Oc3ccc(Cl)cc3[C@@H]2C1 here?
A: inactive

Q: Which Potency does the source give for CC(C)Nc1ccc(NC(C)C)c2c1C(=O)c1ccccc1C2=O here?
A: inactive

Q: For COC(C)(C)CCO, which Potency is on record?
A: inactive
